Laboratory results from PubChem BioAssay AID1347423 (Functional Genomics Laboratory (NCATS/FGL), 2020).
In all, about 52,000 sequences went through this assay and about 210 (0.4%) were called active.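 How the source made its calls: active means gene whose silencing raises cell survival under the drug, median off-target-corrected z-score across its silencing RNAs 2 or more; inactive means the rest.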 This excerpt belongs to a sample that is enriched for actives.

Assay: Resistance to Poly (ADP-Ribose) Polymerase inhibitor: Gene Identification via Genome-wide siRNA Screen
Conditions: mouse BRCA2 R2336H ES cells, olaparib, CellTiter-Glo viability; hits give high values
Procedure, shortened: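 Mouse BRCA2 R2336H ES cells were reverse-transfected with siRNA (20 nM final), treated at 48 h with 500 nM olaparib, and read by CellTiter-Glo after 72 h. Scores: MAD-based z per siRNA, median per gene, seed off-target correction.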

| Sequence | z-score |
| --- | --- |
| CCAACUGUAGAUGUAUAUATT against Pmp22 | 0.0495 (inactive) |
| GGUGAAAUAGCUAAAUCAUTT against Usp15 | -0.572 (active) |
| GCUAAAAGGUAAGUACUUCTT against AB041803 | 0.00857 (inactive) |
| GGGUGUAUUCUGCUUUGUATT against 2600013N14Rik | -1.3 (inactive) |
| GCCCGGUAAAGGUAUCCAUTT against Trp53bp1 | 1.78 (active) |
| GGCCAUCGAACUCAAUCUCTT against 2810002D13Rik | 0.717 (inactive) |
| GCAUGAUUUAGAUCGAGUATT against Uqcrfs1 | -1.17 (inactive) |
| GCUGUAUUGAAGGUCCCUUTT against Olfr744 | -2.34 (inactive) |
| GCAAUCAUUAAGCAGAUCATT against Prkce | -2.49 (inactive) |
| CCUUGGGACUGACUGUAAGTT against A230072I16Rik | 2.25 (inactive) |
| GCUACGAGAGGUCAUUUCCTT against Chrnb1 | 2.48 (active) |
| GGAAGUUUCUGAAUGCUGUTT against Klrd1 | 2.01 (active) |
| GGAAUCCAUGCAGAAAUAATT against Pcdhga6 | 1.54 (inactive) |
| GGACUAUCAGGACCUUUUUTT against Dnajb3 | -1.77 (inactive) |
| GCUUGAUCAACAAGUGGAGTT against Nup62 | -1.64 (inactive) |
| GGUGGAAUGAAAUAUGAAGTT against Ptp4a1 | 0.0271 (inactive) |
| GCCAGUGCACUCCUCUUUUTT against Mmrp19 | 0.352 (inactive) |
| GGCUUAUUUUUCUUCAGUUTT against Ext1 | -0.0515 (inactive) |
| CCGUCUAUACAUCUUUCCATT against D630005B22Rik | -1.51 (inactive) |
| GGAGGAGUUGCACCUCAUCTT against Pctk3 | 0.655 (inactive) |
| GGGAUCAUUAAACUUUUCCTT against Taf11 | 0.894 (inactive) |
| CCUAUGAAGCUCCAUUAUGTT against Madcam1 | 0.762 (inactive) |

| Sequence | z-score |
| --- | --- |
| CCCUUGGAGGAAGCUAACUTT against Pde2a | 1.27 (active) |
| GGCCCUUCCCAAAGUAUUATT against Mup3 | 0.32 (inactive) |
| GCCCGACAGGAGAUAUUUATT against B230340J04Rik | -1.19 (inactive) |
| GGAGAUGACGUGAAAACAATT against Srf | 1.93 (inactive) |
| GGAAGAGAAAGACCUGAGATT against Glra1 | -0.8 (inactive) |
| GGAAACUUCUGCACUUGGGTT against 4930474M22Rik | 1.02 (inactive) |
| CGGCAGGAUGAAUGAGAUCTT against Bccip | 0.692 (inactive) |
| CGGACUCCUGACAUUAUAATT against Cd33 | 0.735 (inactive) |
| CCAUUGCCAACAACUAGAUTT against Ela3b | 2.87 (active) |
| GCCGAAUCCGAACAAAACCTT against Tat | 1.35 (active) |
| CCCUGACGAAGCCAUACAUTT against Bcor | -1.33 (inactive) |
| GGUUUUGGCUCGAAGGAAATT against Tead2 | -1 (inactive) |
| CGGACUAAGUUUCAAAUCGTT against Pcdha2 | -0.594 (inactive) |
| GAUUACAGACAGUGGAAAATT against Ndufb3 | 0.951 (inactive) |
| CCAGAUUGGUGAUGGUAGUTT against LOC432637 | 0.502 (inactive) |
| GGCACAAAGGCAGUUAUUCTT against 1110049G11Rik | 0.847 (inactive) |
| GGUAUACACAUGAAAACCATT against 3110023B02Rik | 2.35 (inactive) |
| GGAUAUCAAAGACAAAGCATT against 3100002B05Rik | 0.612 (inactive) |
| GGAUCUCUGUUUCUCAAAATT against Slc19a3 | 0.771 (inactive) |
| GGAGAAACUGAUGACAGUGTT against Plcb3 | 1.47 (active) |
| GGACAAGAACUACAUUGAGTT against Eefsec | 2.12 (inactive) |
| GGAUGUGGACUCAAAGAAATT against 1110001E17Rik | 1.9 (active) |

| Sequence | z-score |
| --- | --- |
| GGAUCUGAAGGAAUACUUUTT against 2400010G15Rik | 2.14 (active) |
| CCUACUACCUCUGUCAACATT against Nme4 | 1.46 (inactive) |
| GGAGAAGGAGGUGAUAAUGTT against Sart1 | 0.088 (inactive) |
| GGACGUGUGGCUGUUGACATT against Sdc1 | -2.23 (inactive) |
| GCUUCCUCUACAUCCUGCUTT against Kcnk15 | 2.57 (active) |
| GCUAGUGGUAAGUCAACCATT against D6Ertd349e | -0.584 (inactive) |
| GGUUGAAUAUUGAAUGGAATT against 9130422G05Rik | 0.44 (inactive) |
| GGUCCCAUUCAGUGUGUGUTT against Cdk10 | -0.19 (inactive) |
| GGUGUGGGUGGGAAAAGAATT against 2610027C15Rik | -1.77 (inactive) |
| GCUAUAUCUAAAGCUAUUCTT against Sgpp1 | 0.574 (active) |
| GCAGCUGGCUGCUUUCACATT against AV028368 | -0.955 (inactive) |
| GGUAGAGGUUAAGACGAUCTT against C330023D02Rik | -0.997 (inactive) |
| GAACCUUUUCCGUUUCGAGTT against Cebpb | 0.245 (inactive) |
| GGAGCCAUGACUUUUCACUTT against Sec22l1 | 0.164 (inactive) |
| GGCCUUGGGAAGGAAAGAGTT against Mospd1 | -1.74 (inactive) |
| GGUCAAUUCCCAUACCCUGTT against Trfr2 | 0.815 (inactive) |
| CCAAAUACGACUUACGAAATT against Ncam2 | 0.897 (inactive) |
| CCAAACUUACAAAUAUGCGTT against Sgpp1 | 3.3 (active) |
| GCACAAGAGGUAUCCUUGCTT against A630038D02 | -0.381 (inactive) |
| GGAAAAGACGGGAGAUUUGTT against Mbldc1 | 0.0178 (inactive) |
| GGUGGUGUUUCAUAAGAUGTT against Rragc | 0.792 (inactive) |
| GGGCAUCAGCAUUUGGUCATT against Pparbp | 1.17 (inactive) |

| Sequence | z-score |
| --- | --- |
| GCCAUUAAUCUCACAUGUATT against A930001N09Rik | -0.871 (inactive) |
| GCAGUAUAUCCUACAUUGGTT against Olfr510 | 1.69 (active) |
| GGAGGAGGAGGACUUUGAUTT against 5830417I10Rik | -1.23 (inactive) |
| CCAUAAACGACGAAAUGAUTT against Usp11 | 2.97 (active) |
| GCAGAGGAUAUAAAACAAGTT against Pde2a | 0.234 (active) |
| GCUUCUAAGCCGAAGGCCATT against Hist1h1d | 0.442 (inactive) |
| CCAGAAACAUACGAAGAUUTT against Khdrbs1 | 2.31 (active) |
| GGAGGUGUUGAACAAGUGCTT against 1700008P20Rik | -1.32 (inactive) |
| GGAGUUUGCCACAAUUGUUTT against 2810408E11Rik | -1.26 (inactive) |
| CCUGGAAAGACUCUCGGAGTT against Cln2 | -0.492 (inactive) |
| GUGAUGACUGAGCUUCUAATT against Olfr1446 | -1.51 (inactive) |
| CGUGCUUAAGAGUCCACUATT against H3f3a | -1.43 (inactive) |
| GGGCUAAAGUUGAUAAUAATT against Psmc3 | -3.32 (inactive) |
| CGAUAAACUGGAUACCACUTT against A430083B19Rik | -0.3 (inactive) |
| GGAAUACUUAUAGCUGACUTT against Rdhe2 | 0.32 (inactive) |
| GGACAGAGCGUGCACUAGATT against Pqlc2 | 0.262 (inactive) |
| GCUAAAAUUGGAUCAAGGATT against Ccbp2 | 2.14 (inactive) |
| GGAACAGAAAGCUAUGGAUTT against Surf6 | -0.706 (inactive) |
| GCCUUUGUAGGUUCAAGUGTT against 2310001H12Rik | 1.78 (inactive) |
| GGAGUAAUCAUGCUGGAGCTT against 9930104L06Rik | 0.406 (inactive) |
| GGAACGAUCGAAACAAGAATT against Rarg | 3.59 (active) |
| CCAUAGCACUAAAUCAGAUTT against 4933421G18Rik | 0.387 (inactive) |

| Sequence | z-score |
| --- | --- |
| GGAGAUGCCCAAUGUUUUCTT against Ehd1 | -0.27 (inactive) |
| CCAACAAUCCGUAUCGACCTT against 4930425N13Rik | -0.139 (inactive) |
| GCCCUUUGGAUAACAGUGATT against Sufu | -0.968 (inactive) |
| GGCCAAUUUGAAUAAUCUATT against Zfp119 | 0.0816 (inactive) |
| GGGAACAGCAUCUCUGUCATT against E130115E03Rik | -0.944 (inactive) |
| GCACCAUGUCAGGAAGUGUTT against B230315M08Rik | 3.45 (active) |
| GCUACAAAGCGAUGUUUCATT against Pola2 | -1.88 (inactive) |
| UCUGGAGUCUUAUCAAGGATT against 2210020M01Rik | -0.752 (inactive) |
| GCAUUCAUGAAAGUGUUAGTT against Olfr164 | 1.23 (inactive) |
| GGAGAGUACUAAAUUUAAGTT against 4833418A01Rik | 0.0243 (inactive) |
| GGCUACGAAACCAGAAGAUTT against Shd | 0.117 (inactive) |
| GGAGAUGAAGAGGUUGGUUTT against Olig3 | -0.366 (inactive) |
| GCGUGCAGCCCUCAAUGAATT against Ppp2r5b | 1.44 (active) |
| GGGACACAAUUCUUUGAAATT against G630009D10Rik | 0.375 (inactive) |
| GCCUCAUUGAAAGGAUCCATT against GnT-IX | -0.888 (inactive) |
| GGACAAGGAUGCAAUUAUCTT against 4833427G06Rik | -2.12 (inactive) |
| GGUGGCAUGUCAUUGCUUCTT against Igf2 | 1.16 (inactive) |
| GGAUGCUACGUUCUGCUAGTT against Bcat2 | -0.76 (inactive) |
